# Measured values: the OligoGym collection
# Target: USO1
# Assay: pooled miR-30 sensor sort-seq; sequence = guide strand
# Settings: shRNA
# Note: reference of the scale not given here.
row,Sequence,sensor-assay potency score (higher = more potent)
1,TATATTATATAGTATGTCCAAA,-1.01
2,TAGCATTAGATGTAGATTGGTC,0.084
3,TTATCATTGAAATAAATCGAAA,-1.61

# Target: USP2
# Assay: as above
# Settings: shRNA
row,Sequence,sensor-assay potency score (higher = more potent)
1,TTTTGCAAACTCTTCCACGAGG,-0.596
2,TATTTTCTCCACATCTGTCGGC,0.643
3,TTAGGTCTCAGTGTCACTCGGT,0.557
4,TAGATATTTTCTCCACATCTGT,-1.14
5,TTGGTGAAGAGCCTCATGCAGT,-0.823
6,TAGTTTTGCAAACTCTTCCACG,-0.662
7,TAGAACAGTAACCACAATCTGT,-0.00783
8,TTCTCCACATCTGTCGGCCTTT,-0.4
9,TAGGTCTCAGTGTCACTCGGTT,-0.44
10,ATTGAGTTCATGAAGCACGTGT,0.753
11,TGAAAGTGTGCCATTCTCCTGT,0.787

# Target: USP43
# Assay: as above
# Settings: shRNA
row,Sequence,sensor-assay potency score (higher = more potent)
1,TAGCACCTTGCTCTCACTGTGG,-0.424
2,TTGCTGAGGATAGACTGCTGGA,-0.504
3,TTTGCACAAAGCTTTGACCTAG,0.51
4,TGTAGAACTGAAAACATTCATC,-0.712
5,TAGGTAGGGACACACACAGGAA,-1.19
6,TACTCCACCAACTCGACGGAGG,-1.32
7,TAGAACAGGATATAAGCCCCTC,-0.232
8,TTGCACAAAGCTTTGACCTAGA,0.359
9,TTGCTGTGTTTGGACCATCTGA,-0.995
10,TTCGGAGACAAATAGCTGCAGG,-0.652
11,TTTCCTTGAGTTTCCTTGCTGT,0.819
12,TCGTACAGGAAGTCCAGCGGGT,-0.327
